# Test results taken from PubChem BioAssay AID1117306 (National Center for Advancing Translational Sciences (NCATS), 2015).
# Activity calls are given as the source filed them. The call rests on the fitted dose curve.
# Settings: Ebola virus entry assay, blue channel imaging
SMILES,AC50,outcome
CC[C@]1(O)C[C@H]2CN(CCc3c([nH]c4ccccc34)[C@@](C(=O)OC)(c3cc4c(cc3OC)N(C=O)[C@H]3[C@@](O)(C(=O)OC)[C@H](OC(C)=O)[C@]5(CC)C=CCN6CC[C@]43[C@@H]65)C2)C1,0.153 µM (active),
C[C@@H]1O[C@@H](O[C@H]2CC[C@@]3(C)[C@H](CC[C@@H]4[C@H]3C[C@@H](O)[C@]3(C)[C@@H](C5=CC(=O)OC5)CC[C@]43O)C2)C[C@H](O)[C@@H]1O[C@H]1C[C@H](O)[C@H](O[C@H]2C[C@H](O)[C@@H](O)[C@@H](C)O2)[C@H](C)O1 (stereo in doubt),,inactive
CCN(CC)CCNC(=O)c1c(C)[nH]c(/C=C2\C(=O)Nc3ccc(F)cc32)c1C,3.06 µM (active),
CCCNCC(O)COc1ccccc1C(=O)CCc1ccccc1 (stereo not given),9.68 µM (active),
COC1=CC(=O)C[C@@H](C)[C@]12Oc1c(Cl)c(OC)cc(OC)c1C2=O,,inactive
CCCCc1oc2ccc(NS(C)(=O)=O)cc2c1C(=O)c1ccc(OCCCN(CCCC)CCCC)cc1,4.85 µM (active),
Cc1nnc(C(C)C)n1C1C[C@H]2CC[C@@H](C1)N2CC[C@H](NC(=O)C1CCC(F)(F)CC1)c1ccccc1 (stereo not given in full),,inactive
CO[C@H]1C[C@@H]2CC[C@@H](C)[C@@](O)(O2)C(=O)C(=O)N2CCCC[C@@H]2C(=O)O[C@H]([C@@H](C)C[C@@H]2CC[C@H](O)[C@H](OC)C2)CC(=O)[C@H](C)C=C(C)[C@@H](O)[C@@H](OC)C(=O)[C@H](C)C[C@H](C)C=CC=CC=C1C,,inactive
CC[C@H]1OC(=O)[C@H](C)[C@@H](O[C@H]2C[C@@](C)(OC)[C@@H](O)[C@H](C)O2)[C@H](C)[C@@H](O[C@@H]2O[C@H](C)C[C@H](N(C)C)[C@@H]2O)[C@](C)(O)C[C@@H](C)CN(C)[C@H](C)[C@@H](O)[C@]1(C)O,4.32 µM (active),
CCC1=C[C@@H]2CN(C1)Cc1c([nH]c3ccccc13)[C@@](C(=O)OC)(c1cc3c(cc1OC)N(C)[C@H]1[C@@](O)(C(=O)OC)[C@H](OC(C)=O)[C@]4(CC)C=CCN5CC[C@]31[C@@H]54)C2,0.153 µM (active),
COC(=O)Nc1nc2ccc(C(=O)c3ccccc3)cc2[nH]1,,inactive
NCCCC(O)(P(=O)(O)O)P(=O)(O)O,,inactive
COC(=O)Nc1nc2ccc(C(=O)c3cccs3)cc2[nH]1,0.611 µM (active),
CN1CCN(CCCN2c3ccccc3Sc3ccc(C(F)(F)F)cc32)CC1,9.68 µM (active),
CCCSc1ccc2nc(NC(=O)OC)[nH]c2c1,,inactive
CC[C@H]1OC(=O)[C@H](C)[C@@H](O[C@H]2C[C@@](C)(OC)[C@@H](O)[C@H](C)O2)C(C)[C@@H](O[C@@H]2O[C@H](C)C[C@H](N(C)C)[C@@H]2O)[C@](C)(OC)C[C@@H](C)C(=O)[C@H](C)[C@@H](O)[C@]1(C)O (stereo not given in full),6.85 µM (active),
CC[C@]1(O)C[C@@H]2CN(CCc3c([nH]c4ccccc34)[C@@](C(=O)OC)(c3cc4c(cc3OC)N(C)[C@H]3[C@@](O)(C(=O)OC)[C@H](OC(C)=O)[C@]5(CC)C=CCN6CC[C@]43[C@@H]65)C2)C1,0.137 µM (active),
CN(C)CCOc1ccc(/C(=C(/CCCl)c2ccccc2)c2ccccc2)cc1,1.37 µM (active),
COc1cccc2c1C(=O)c1c(O)c3c(c(O)c1C2=O)C[C@@](O)(C(C)=O)C[C@H]3O[C@H]1C[C@H](N)[C@H](O)[C@H](C)O1,3.43 µM (active),
CO[C@H]1C[C@@H]2CC[C@@H](C)[C@@](O)(O2)C(=O)C(=O)N2CCCC[C@@H]2C(=O)O[C@H]([C@H](C)C[C@@H]2CC[C@H](OCCO)[C@H](OC)C2)CC(=O)[C@H](C)C=C(C)[C@@H](O)[C@@H](OC)C(=O)[C@H](C)C[C@H](C)C=CC=CC=C1C,,inactive
